A selection: hits, their analogues and other compounds. The true share with any hit is near 5.2%.
PostGolgi ctrl: growth inhibition of yeast control strain, primary screen, counter-screen for post-Golgi transport modulator project. efflux-deficient yeast background strain, growth absorbance A615, 16 h. 98,000 compounds, 5% hits. inhibition, % at 10 µM
Calb biofilm kill: clotrimazole potentiators killing Candida biofilms, primary screen, with clotrimazole, Alamar Blue; 85,000 compounds, 0.14% hits; AID 834, 2007; C. albicans biofilm + clotrimazole; inhibition, % at 6 µM;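 active means inhibition above 20%; inactive means inhibition below 20%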;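 further: preformed 24 hr biofilms exposed to compound for 48 hr; 0% = biofilm without compound and 100% = blank killed by clotrimazole plus chlorhexidine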
EphB4 ephrin blk: EphB4-ephrin-B2 interaction antagonists, primary screen, biochemical, TNYL-RAW peptide probe, fluorescence polarization; 97,000 compounds, 0.15% hits; inhibition, % at 7 µM; EphB4 LBD / TNYL-RAW-Alexa532 peptide; Ephrin type-B receptor 4 (Homo sapiens), P54760;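 active means inhibition above the screen-wide mean inhibition plus 3 SD, cut at about 15% in these data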;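 further: 0% = DMSO wells and 100% = excess unlabeled TNYL-RAW peptide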
Target sequence (P54760 whole entry, looked up, the tested form may be a part): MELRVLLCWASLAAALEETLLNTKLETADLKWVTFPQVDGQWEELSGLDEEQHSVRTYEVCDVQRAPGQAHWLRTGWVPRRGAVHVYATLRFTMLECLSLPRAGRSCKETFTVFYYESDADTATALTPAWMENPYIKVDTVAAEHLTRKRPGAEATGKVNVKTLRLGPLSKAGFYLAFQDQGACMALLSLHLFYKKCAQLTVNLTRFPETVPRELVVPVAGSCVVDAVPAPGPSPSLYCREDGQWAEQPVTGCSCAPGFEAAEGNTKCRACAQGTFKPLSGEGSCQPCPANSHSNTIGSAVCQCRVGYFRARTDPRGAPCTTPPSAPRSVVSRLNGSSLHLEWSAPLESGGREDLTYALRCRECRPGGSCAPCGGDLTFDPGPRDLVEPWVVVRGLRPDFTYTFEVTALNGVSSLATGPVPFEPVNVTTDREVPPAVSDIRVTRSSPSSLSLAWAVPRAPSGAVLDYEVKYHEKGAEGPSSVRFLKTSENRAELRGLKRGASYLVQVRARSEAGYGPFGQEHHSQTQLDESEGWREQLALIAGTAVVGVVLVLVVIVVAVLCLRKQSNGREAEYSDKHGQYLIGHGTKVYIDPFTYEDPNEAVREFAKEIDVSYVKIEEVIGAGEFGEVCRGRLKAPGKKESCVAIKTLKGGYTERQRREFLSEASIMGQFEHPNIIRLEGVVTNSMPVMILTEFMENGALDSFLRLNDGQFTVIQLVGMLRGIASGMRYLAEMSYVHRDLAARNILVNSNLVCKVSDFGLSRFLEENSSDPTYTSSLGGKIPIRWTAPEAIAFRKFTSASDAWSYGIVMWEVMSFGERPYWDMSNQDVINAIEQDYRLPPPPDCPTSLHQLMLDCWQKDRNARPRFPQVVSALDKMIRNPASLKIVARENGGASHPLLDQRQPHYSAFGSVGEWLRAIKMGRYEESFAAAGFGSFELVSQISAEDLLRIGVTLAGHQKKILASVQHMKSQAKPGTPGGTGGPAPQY
PostGolgi yeast: phenotypic screen on post-Golgi transport, primary screen; post-Golgi transport phenotypic cell assay; 98,000 compounds, 0.9% hits; inhibition, % at 10 µM;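 further: yeast cells grown in 1536-well plates; yeast grown about 18 h at 30C before absorbance read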
Starred values were filed as active, the others as inactive; / = no result shown. Unless noted, no stated cut-off is given here; in the data, active means inhibition above about 30%; inactive means the rest.

SMILES	PostGolgi ctrl	Calb biofilm kill	EphB4 ephrin blk	PostGolgi yeast
Cc1cccc(C(=O)N2CCN(c3ccc([N+](=O)[O-])c(NCc4ccco4)c3)CC2)c1	39*	/	-7	-1
Cc1ccc(C2CC(c3cccs3)=NN2C(=O)c2ccc(Br)o2)cc1 (stereo not drawn)	83*	20	-5	93*
CCCCCn1c(CN2CCN(c3cccc(Cl)c3)CC2)nc2c1c(=O)[nH]c(=O)n2C	45*	8	4	2
Cc1nnsc1C(=O)NNS(=O)(=O)c1ccccc1	38*	6	-1	2
Nc1c(C(=O)Nc2ccc(Br)cc2)sc2nc(-c3ccco3)ccc12	-2	/	-6	12
Cc1ccccc1OC(=O)C1C(c2ccccc2)C(C(=O)O)C1c1ccccc1 (stereo not drawn)	-2	-3	6	9
CC1=CC(C)(C)N2C(=O)C3(C(C#N)=C(N)Oc4cc(O)ccc43)c3c(C)c(C)cc1c32 (stereo not drawn)	20	1	1	-2
COc1ccc(NC(=O)/C(Cl)=C(/Cl)S(=O)Cc2ccccc2)cn1 (stereo not drawn)	80*	-3	9	107*
Clc1ccc(-c2n[nH]c3c2CCC3)c(Cl)c1	47*	3	3	107*
CCOC(=O)c1cc2sccc2n1CCCN1C(=O)c2ccccc2C1=O	32*	4	-10	-4
CCCNC(=O)CSc1nc(-c2cccs2)cc(C(F)(F)F)n1	6	0	8	3
O=C(NCCN1CCCC1)C1(S(=O)(=O)c2ccc(Cl)cc2)CC1	38*	/	-8	9
CC1CCCN(C(=O)CSCC(=O)Nc2nc(-c3cccs3)cs2)C1 (stereo not drawn)	64*	2	-9	-5
Cc1c(NC(=O)COC(=O)C(c2ccc(Cl)cc2)C(C)C)c(=O)n(-c2ccccc2)n1C (stereo not drawn)	-1	/	17*	-1
COc1ccc(C(=O)N/N=C2/SCC(=O)N2Cc2ccc3c(c2)OCO3)cc1OC	-9	/	16*	-5
O=C(CNC(=O)c1ccccc1)NC1(C(=O)NC2CCCC2)CCCCC1	8	-7	-5	1
Cc1ccc(NC(=O)N/C=C/c2ccc(Cl)cc2)cc1	31*	/	2	-7
CC(C)=CCc1c(O)ccc(C(=O)Cc2ccccc2)c1O	34*	/	-4	7
CSCCC(NC(=O)c1ccccc1)C(=O)OCC(=O)Nc1ccc(C)c(Cl)c1 (stereo not drawn)	31*	/	4	-2
O=S(Cc1cc(Oc2ccccc2)nc(-c2ccccc2)n1)c1ccccc1 (stereo not drawn)	35*	/	1	4
O=C(Nc1ncnc2sc3c(c12)CCCCC3)c1ccc(F)cc1	8	3	0	2
COc1cc2c(cc1OC)CN(S(=O)(=O)c1ccc3c(c1)OCCO3)CC2	23	8	5	-1
CCOC(=O)c1cccc(NC(=O)c2cccnc2)c1	12	8	/	-8
Cc1ccc(C(=O)N/C(=C\c2cccs2)C(=O)NCc2ccncc2)cc1	1	/	-1	0
COC(=O)c1nn(-c2cccc(C(F)(F)F)c2)c(=O)cc1Sc1ccccn1	-2	/	-4	5
SMILES	PostGolgi ctrl	Calb biofilm kill	EphB4 ephrin blk	PostGolgi yeast
CCN(CC)S(=O)(=O)c1cccc(-c2nnc(SC(C)C#N)n2Cc2ccccc2)c1 (stereo not drawn)	21	-4	/	11
Cc1nc(NC(=O)c2ccccc2)sc1-c1csc(Nc2ccc(F)cc2)n1	-3	/	-1	33*
CC(C)(C)Nc1nc(SCc2ccccc2)nc(N2CCOCC2)n1	47*	1	8	-6
CCSc1nc(N2CCOCC2)c2c(c1C#N)CCCC2	41*	8	-4	8
Cc1cc(C)c(S(=O)(=O)c2ccccc2)c(OC(=O)c2c(Cl)cccc2Cl)n1	24	13	1	49*
COCCOC(=O)c1c(C)oc2ccc(OC(=O)c3ccc4c(c3)OCO4)cc12	8	9	-7	-16
CCOc1ccc(-n2nc3c(-n4ncc(C#N)c4N)nnc(C)c3c2C)cc1	/	3	-3	/
CCn1c2ccccc2c2cc(NC(=O)c3ccco3)ccc21	19	1	/	6
CC(=O)c1ccc(N2CCN(c3ccc(S(=O)(=O)N4CCN(C)CC4)cn3)CC2)cc1	8	-3	7	3
COc1cc(OC)cc(-c2cc3nc4c(c(N5CCN(c6ncccn6)CC5)n3n2)CCCC4)c1	69*	-1	-1	1
CCCSc1nc2c(cnn2-c2ccccc2)c(=O)[nH]1	33*	14	/	8
Cc1onc(-c2ccccc2)c1C(N)=O	42*	/	-6	4
Cc1ccc(C)c(OCC(=O)Nc2nc3ccc([N+](=O)[O-])cc3s2)c1C	34*	/	0	6
Cc1ccc(S(=O)(=O)N(C)CC(O)Cn2c3ccccc3c3ccccc32)cc1 (stereo not drawn)	80*	7	-5	0
O=c1[nH]c(CN2CCCCC2)nc2c1C1(CCCC1)Cc1ccccc1-2	/	1	-10	/
OC(Cn1cncn1)c1ccc(Cl)cc1 (stereo not drawn)	-5	-1	1	4
Cc1cccc(NC(=O)c2ccc(S(=O)(=O)N(C)C)cc2)n1	/	/	18*	/
O=C(COC(=O)CCS(=O)(=O)c1ccc(Cl)cc1)NC1CCCCC1	-2	3	1	-9
N#Cc1cn(-c2ccccc2)nc1-c1cc2ccccc2oc1=O	-2	2	-3	36*
COc1ccc(C)cc1NC(=O)CN1CCN(S(=O)(=O)c2ccc(Cl)cc2)CC1	50*	0	7	16
Cc1ccccc1NC(=O)C1CCCN(S(=O)(=O)c2cccc3cccnc23)C1 (stereo not drawn)	31*	18	1	-6
NCCCC(=O)O	/	13	/	/
Cc1ccc(S(=O)(=O)Nc2ccc(N3CCOCC3)cc2)cc1	-3	2	-2	-9
COC(=O)Nc1ccc(S(=O)(=O)N2CCCc3ccccc32)cc1	11	8	-5	18
CCOC(=O)C1CCN(c2ncnc3c2[nH]c2cccc(OC)c23)CC1	13	7	0	-1
SMILES	PostGolgi ctrl	Calb biofilm kill	EphB4 ephrin blk	PostGolgi yeast
CCCn1nnc(NC(=O)c2cc(Br)cc(Br)c2OC)n1	7	1	4	-9
Cc1cc(C)nc(N2CCC(C(=O)Nc3cccc(C(F)(F)F)c3)CC2)n1	23	0	-4	2
Cc1cccc(NC(=S)N2CCC(N(C)CC3CCCO3)CC2)c1C (stereo not drawn)	32*	10	-3	-16
O=C(CC(=O)c1ccccc1O)c1cccc(F)c1	38*	/	-6	10
CCCCNc1nc(N(C)c2ccccc2)nc(-n2ccnc2)n1	69*	-5	3	96*
Cc1ccc(OCC(O)Cn2c3ccccc3c3ccccc32)cc1 (stereo not drawn)	41*	/	9	-1
COC(=O)C(C(=O)OC)C(C[N+](=O)[O-])c1ccc(OC)c(OC)c1 (stereo not drawn)	33*	/	4	-4
CC(C)CCOc1ccc(Cl)cc1CN1CCOCC1	37*	2	3	32*
Cc1cc(C)c2c(n1)sc1c(=O)n(Cc3ccccc3Cl)nnc12	40*	-9	4	4
